Molecules are shown by their SMILES. A number with no mark means an inactive call. Activity calls are given as the source filed them. Calls follow the shape of the dose curve; as a rule, active = well fitted curve in the direction sought with a large enough effect in the repeat runs; inconclusive = weak or mixed curves; inactive = flat fitted curve, though single readings scatter.
% is scaled to controls: 0 for no effect and ±100 for the full control effect.

A short description of this test: qHTS assay to test for compound auto fluorescence at 460 nm (blue) in HEK293 cell free culture (AID 720681). The note with it: cell-free medium, autofluorescence 405/460 nm (blue); series mostly up to 91.3 µM. An excerpt:
U.S. Tox21 Program National Center for Advancing Translational Sciences [NCATS] NIH Chemical Genomics Center [NCGC] U.S. Environmental Protection Agency [EPA] National Institutes of Environmental Health Sciences [NIEHS] National Toxicology Program [NTP] U.S. Food and Drug Administration [FDA] Tox21 Assay Overview: Compound auto fluorescence often interferes with screening of the compound library against various biological targets and signaling pathways. Some of these compounds may have fluorophoric properties. Such properties may interfere with the assay outputs resulting in false positives and/or negatives. To decrease such complications and ensure the compound activities are relevant in terms of biological response, the Tox21 10K compound library was screened for auto fluorescence. From the fluorophores used as reporter signals in our screening assays, the auto fluorescence equivalencies of compounds against three fluorophores have been evaluated: Triamterene, Fluorescein and Rose Bengal sodium for blue, green and red fluorescence, respectively. The fluorescence intensities were measured using Excitation/Emission wavelengths at 405/460nm, 485/535nm and 540/590nm for blue, green and red labels, respectively. This assay includes the blue fluorescence data.
Tox21 Assay Protocol Summary: 5 uL of culture medium (DMEM containing 10% FBS) per well was dispensed into black wall/clear bottom 1536-well plates using a Multidrop Combi Dispenser (ThermoFisher Scientific, Waltham, MA). After 23 nL compound or DMSO vehicle was transferred into assay plate by a pintool work station (Kalypsys, San Diego, CA), fluorescence intensities in the assay plates were measured by an Envision (PerkinElmer, Shelton, CT) plate reader using three labels for measuring blue, green and red fluorescence at […] 460, 535 and 590nm respectively.
Background: qHTS replaces the single test concentration by a dilution series.
`CC(CN)CC(C)(C)CCN` (stereo not given): the result was inactive.
Same read-out and setting: as for `CC1COc2ccccc2N1` (stereo not given), the entry is “inactive”; as for `CCCCOC(=O)c1ccccc1`, “inactive”.
Same read-out and setting: as for `CC(C)CCCCOC(=O)c1ccccc1C(=O)OCCCCC(C)C`, the entry is “inactive”; as for `CCc1ccc(C=O)cc1`, “inactive”.
On the same count and under the same terms, in the case of `CCC(C)(CCC(C)C)C(=O)O` (stereo not given) it was “inactive”.
As to `CN(C)CCOCCO`, the result was inactive.
Turning to `CN(C)C(=O)CNC(=O)Cc1ccccc1`, the call was inactive.
As for `c1ccc2c(c1)ccc1c3ccccc3ccc21`, the call was inactive.
For the molecule `COc1ccc(-c2cc(=O)c3c(O)cc(O[C@@H]4O[C@H](CO[C@@H]5O[C@@H](C)[C@H](O)[C@@H](O)[C@H]5O)[C@@H](O)[C@H](O)[C@H]4O)cc3o2)cc1O`, the outcome was inactive.
Turning to `CCCCCCCCCCCCCC`, the molecule was called inactive.
Turning to `CN(C)c1ccc(C=O)cc1`, the molecule was classed as inactive.
Consider `CC(C)NCC(O)COc1ccc(COCCOC(C)C)cc1` (stereo not given), for which the molecule was classed as inactive.
Consider `NNc1nnc(NN)c2ccccc12`, for which the outcome was inactive.
Consider `CC(C)(C)c1n[nH]c(=S)n(N)c1=O`, for which the molecule was classed as inactive.
Consider `N[C@@H](COP(=O)(O)O)C(=O)O`, for which the molecule was classed as inactive.
As to `CC(=O)Nc1cccc(C)c1`, the molecule was classed as inactive.
Take `COc1cc(C(=S)N2CCOCC2)cc(OC)c1OC`: the molecule was classed as inactive.
Take `COc1cc(NS(=O)(=O)c2ccc(N)cc2)nc(OC)n1`: the fluorescence, % of fluorescent control was 0.0589% [at 18.6 µM].
Take `O=C(O)c1cc(Br)c(O)c(Br)c1`: the molecule was classed as inactive.
As to `Cc1cc(Cl)c(C)cc1Cl`, the molecule was called inactive.
Same read-out and setting: as for `CCCN1C[C@H](CSC)C[C@@H]2c3cccc4[nH]cc(c34)C[C@H]21`, the entry is “inactive”; as for `CC(C)OC(=O)CCCCC(=O)OC(C)C`, “inactive”.
As to `CC(=O)c1sc(C)nc1C`, the molecule was called inactive.
Regarding `C=Cc1ccccn1`, the result was inactive.
As to `C=C(C)C(=O)OCCOP(=O)(O)OCCOC(=O)C(=C)C`, the molecule was classed as inactive.
Take `CNS(=O)(=O)CCc1ccc2[nH]cc(C3CCN(C)CC3)c2c1`: the molecule was called inactive.
For `BrCCCCCBr`, the call was inactive.
As to `CCNC(=O)C1CC(C)CCC1C(C)C` (stereo not given), the call was inactive.
On the same count and under the same terms, in the case of `CC(=O)/C=C/C1C(C)=CCC(C)C1(C)C` (stereo not given) it was “inactive”; in that of `COC(=O)[C@@H]1[C@H]2C[C@H]3c4[nH]c5ccccc5c4CCN3C[C@@H]2CC[C@@H]1O`, “inactive”.
Still for that read-out and setting: as for `CCC(C)NC(N)=O` (stereo not given), the entry is “inactive”.
Still for that read-out and setting: as for `OCCCCC(O)CO` (stereo not given), the entry is “inactive”; as for `CC/C=C\CC1=C(C)CCC1=O`, “inactive”.
In the case of `Cc1cccc(C)c1OCC(C)N` (stereo not given), the outcome was inactive.
For the molecule `CC(S)C(=O)NCC(=O)O` (stereo not given), the call was inactive.
Regarding `CC(C)C(=O)OCCc1ccccc1`, the molecule was classed as inactive.
For the molecule `NS(=O)(=O)c1ccc(NC(=O)CCC(=O)O)cc1`, the result was inactive.
Regarding `CCCCN`, the molecule was classed as inactive.
The same measure, in the same setting: in the case of `CCN1CCc2nc(N)oc2CC1` it was “inactive”.

(Values after PubChem BioAssay (Tox21).)
